Measurements as given in article PMC4336329 (PLoS ONE, 2015).
About 14,000 (4.5%) of roughly 310,000 compounds showed an effect of 50% or more. Effects have a minus sign here. The full list was thinned out, with strong results kept by preference.

Target: human ether-à-go-go-related gene (hERG) potassium channel (human, UniProt Q12809)
Test: primary screen, population patch clamp on CHO cells stably expressing hERG; higher = less effect of the substance
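Further: peak tail current of the secondary pulse compared with the same well before compound.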

human ether-à-go-go-related gene (hERG) potassium channel, sequence (Q12809 whole entry, looked up): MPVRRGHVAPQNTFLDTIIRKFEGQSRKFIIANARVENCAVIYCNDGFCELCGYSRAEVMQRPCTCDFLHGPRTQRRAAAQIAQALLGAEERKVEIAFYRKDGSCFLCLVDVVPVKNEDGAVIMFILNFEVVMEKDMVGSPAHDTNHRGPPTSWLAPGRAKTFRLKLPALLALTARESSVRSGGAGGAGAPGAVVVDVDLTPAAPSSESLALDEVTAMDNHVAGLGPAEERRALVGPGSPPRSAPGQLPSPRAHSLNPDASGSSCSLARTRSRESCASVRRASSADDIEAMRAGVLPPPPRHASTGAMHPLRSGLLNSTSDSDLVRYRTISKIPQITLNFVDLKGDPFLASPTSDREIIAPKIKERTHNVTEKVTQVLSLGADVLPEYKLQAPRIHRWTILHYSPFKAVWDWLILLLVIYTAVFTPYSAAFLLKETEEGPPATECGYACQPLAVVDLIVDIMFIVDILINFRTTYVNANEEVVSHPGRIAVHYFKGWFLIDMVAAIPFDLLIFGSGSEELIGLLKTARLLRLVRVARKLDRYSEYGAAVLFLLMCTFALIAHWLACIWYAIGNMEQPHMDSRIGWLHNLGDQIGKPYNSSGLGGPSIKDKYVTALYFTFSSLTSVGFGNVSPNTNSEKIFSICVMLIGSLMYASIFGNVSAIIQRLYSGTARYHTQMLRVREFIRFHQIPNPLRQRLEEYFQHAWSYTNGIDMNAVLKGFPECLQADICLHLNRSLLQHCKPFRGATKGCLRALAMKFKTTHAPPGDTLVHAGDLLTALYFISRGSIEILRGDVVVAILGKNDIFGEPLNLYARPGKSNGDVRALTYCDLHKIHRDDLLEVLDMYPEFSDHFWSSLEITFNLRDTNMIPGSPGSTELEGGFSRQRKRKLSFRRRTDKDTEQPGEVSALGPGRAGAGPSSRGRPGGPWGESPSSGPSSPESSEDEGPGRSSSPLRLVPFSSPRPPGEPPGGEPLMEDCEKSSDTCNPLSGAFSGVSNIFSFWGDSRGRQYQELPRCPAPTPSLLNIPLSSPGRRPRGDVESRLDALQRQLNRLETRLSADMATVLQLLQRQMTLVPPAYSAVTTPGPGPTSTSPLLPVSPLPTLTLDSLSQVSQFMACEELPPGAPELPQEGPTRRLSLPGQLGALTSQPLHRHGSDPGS

Compared with O=C(COC(=O)C12CC3CC(CC(Cl)(C3)C1)C2)Nc1ccc2[nH]c(=O)[nH]c2c1, O=C(NCC1CCN(Cc2ccccc2Cl)CC1)Nc1cccc(Cl)c1 is lower in “hERG current change (%, negative = inhibition) at 10uM” value: 11.5% for the first, -72% for the second.

Going from COc1cc(NC(=O)NCC2CCN(Cc3ccccc3Cl)CC2)cc(OC)c1OC to COc1cc(NC(=O)NCC2CCN(Cc3ccccc3F)CC2)cc(OC)c1, the “hERG current change (%, negative = inhibition) at 10uM” value falls from 3.03% to -14.9%.

Going from COc1ccc(OC)c(CN2CCC(CNC(=O)Nc3cccc(Cl)c3)CC2)c1 to COc1ccc(N2CCC(CNC(=O)Nc3cccc(OC)c3)C2)cc1 (stereo not shown), the “hERG current change (%, negative = inhibition) at 10uM” value rises from -60.8% to -15.7%.

Going from O=C(NCC1CCN(Cc2ccccc2Cl)CC1)Nc1ccccc1F to COc1ccccc1CNC(=O)N1CCN(c2ccccc2C)CC1, the “hERG current change (%, negative = inhibition) at 10uM” value rises from -44.7% to 6.36%.

Compared with COc1ccc(NC(=O)C2CCCO2)cc1 (stereo not shown), COc1ccc(N(CC(=O)NC2CCCCC2)C(=O)CCCC(=O)Nc2ccccn2)cc1 is lower in “hERG current change (%, negative = inhibition) at 10uM” value: -0.956% for the first, -65.9% for the second.

Compared with Cc1ccc(NC(=O)c2cccc(S(=O)(=O)N3CCN(c4ccc(F)cc4)CC3)c2)nc1, COc1ccccc1N1CCN(Cc2cc(=O)c(OCC(=O)Nc3ccccc3)co2)CC1 is higher in “hERG current change (%, negative = inhibition) at 10uM” value: -14.6% for the first, 25.5% for the second.

Going from Cc1cc(CN(C)C(=O)CC2C(=O)NCCN2Cc2ccc(F)c(F)c2)on1 (stereo not shown) to CCCOc1cccc(C2C(C(=O)c3ccc(C)o3)=C(O)C(=O)N2CCN2CCOCC2)c1 (stereo not shown), the “hERG current change (%, negative = inhibition) at 10uM” value falls from 31.1% to 10.5%.

First: Nc1ccc(-c2nnc(-c3ccc(-c4ccccc4)cc3)o2)cc1
Second: COc1ccccc1-c1cc(C(=O)Nc2cc(C)nn2-c2ccccc2)no1
The “hERG current change (%, negative = inhibition) at 10uM” value of the first is lower: 4.31% for the first, 17% for the second.

Going from S=c1[nH]c(-c2ccccc2)cs1 to Cl.NS(=O)(=O)c1ccc(CCNCC#Cc2ccccc2)cc1, the “hERG current change (%, negative = inhibition) at 10uM” value falls from 66.4% to -21.6%.

First: COc1ccc(C)cc1NS(=O)(=O)c1cccc2nonc12
Second: COc1cc(/C=N/n2c(C)nc3ccccc3c2=O)ccc1O
The “hERG current change (%, negative = inhibition) at 10uM” value of the first is lower: -10.7% for the first, 4.55% for the second.

Compared with O=C(O)c1cc([N+](=O)[O-])ccc1N1CCCCC1, CCN1CCN(c2ccc([N+](=O)[O-])cc2C(=O)OC)CC1 is lower in “hERG current change (%, negative = inhibition) at 10uM” value: -1.28% for the first, -63.7% for the second.

Going from COC(=O)c1cc([N+](=O)[O-])ccc1N1CCN(Cc2ccccc2)CC1 to NC(=O)c1cc([N+](=O)[O-])ccc1N1CCN(Cc2ccccc2)CC1, the “hERG current change (%, negative = inhibition) at 10uM” value rises from -72.2% to -41.8%.

First: CCN1CCN(c2ccc([N+](=O)[O-])cc2S(=O)(=O)N2CCOCC2)CC1
Second: O=C(c1cccc(NS(=O)(=O)c2cccc([N+](=O)[O-])c2)c1)N1CCOCC1
The “hERG current change (%, negative = inhibition) at 10uM” value of the first is lower: -43.9% for the first, 24.3% for the second.

Compared with CCOc1ccccc1NC(=O)COc1cccc(-n2cnnn2)c1, CCOc1ccc(N(CC(=O)NC2CCCC2)C(=O)CCC(=O)Nc2ccccn2)cc1 is lower in “hERG current change (%, negative = inhibition) at 10uM” value: -27.2% for the first, -56.2% for the second.

First: O=C(NCCNC(=O)c1ccccc1Br)c1ccccc1Br
Second: COCCCN1C(=O)C(O)=C(C(=O)c2ccco2)C1c1ccccc1 (stereo not shown)
The “hERG current change (%, negative = inhibition) at 10uM” value of the first is lower: 8.51% for the first, 21.3% for the second.

Compared with Cc1ccc(C(=O)N/N=C2\SCC(=O)N2c2cc(C)ccc2C)cc1, Cc1ccc(CNC(=O)CSc2ccsc2[N+](=O)[O-])cc1 is lower in “hERG current change (%, negative = inhibition) at 10uM” value: 8.16% for the first, -4.87% for the second.

Compared with CC(=O)C1=C(O)C(=O)N(c2ccc(Br)cc2)C1c1cccc([N+](=O)[O-])c1 (stereo not shown), CC(C)CC(COCc1ccc([N+](=O)[O-])cc1)N1CCN(C(=O)c2ccc(C(F)(F)F)cc2)CCC1=O (stereo not shown) is lower in “hERG current change (%, negative = inhibition) at 10uM” value: 24.5% for the first, -67.1% for the second.

First: COC(=O)CSc1nc2cc(C)cc(C)c2cc1C#N
Second: CC(=O)c1cc(C#N)c(Oc2cc(C)cc(C)c2)nc1C
The “hERG current change (%, negative = inhibition) at 10uM” value of the first is higher: 14.5% for the first, -4.94% for the second.

Going from CCCCOC(=O)C(C#N)c1nc2ccccc2nc1N1CCOCC1 (stereo not shown) to CCCCCCOC(=O)C(C#N)c1nc2ccccc2nc1N1CCOCC1 (stereo not shown), the “hERG current change (%, negative = inhibition) at 10uM” value rises from -12.8% to 1.23%.

First: CC1CCN(c2nc3ccccc3nc2C(C#N)C(=O)OC2CCCCC2)CC1 (stereo not shown)
Second: CN1CCN(c2nc3ccccc3nc2C(C#N)C(=O)OC2CCCCC2)CC1 (stereo not shown)
The “hERG current change (%, negative = inhibition) at 10uM” value of the first is higher: 11.3% for the first, -79.5% for the second.

First: CCCCCCOC(=O)C(C#N)c1nc2ccccc2nc1N1CCN(CC)CC1 (stereo not shown)
Second: CCCCCCOC(=O)C(C#N)c1nc2ccccc2nc1N1CCN(C)CC1 (stereo not shown)
The “hERG current change (%, negative = inhibition) at 10uM” value of the first is higher: -70.2% for the first, -74.7% for the second.

Compared with CCCCOC(=O)C(C#N)c1nc2ccccc2nc1N1CCN(Cc2ccc3c(c2)OCO3)CC1 (stereo not shown), CCCCCCOC(=O)C(C#N)c1nc2ccccc2nc1N1CCCCC1 (stereo not shown) is higher in “hERG current change (%, negative = inhibition) at 10uM” value: -7.01% for the first, 1.37% for the second.

Going from N#CC(C(=O)OC1CCCCC1)c1nc2ccccc2nc1N1CCOCC1 (stereo not shown) to O=C(CCCC(=O)N(CC(=O)NC1CCCCC1)c1ccc(F)cc1)Nc1ccccn1, the “hERG current change (%, negative = inhibition) at 10uM” value rises from -36.8% to 7.12%.

Compared with CCOC(=O)N1CCC(N(CCCOC)C(=O)Nc2ccc(CC)cc2)CC1, CCOc1ccc(N(CC(=O)NC2CCCC2)C(=O)CCCC(=O)Nc2ccccn2)cc1 is higher in “hERG current change (%, negative = inhibition) at 10uM” value: -48.6% for the first, -10.8% for the second.

First: CC(C)CC(COCc1ccc(C(F)(F)F)cc1)N1CCN(C(=O)c2ccc(C(F)(F)F)cc2)CCC1=O (stereo not shown)
Second: CC(C)CC(COCc1ccc(Cl)cc1)N1CCN(C(=O)c2ccc(C(F)(F)F)cc2)CCC1=O (stereo not shown)
The “hERG current change (%, negative = inhibition) at 10uM” value of the first is higher: -16.7% for the first, -44.5% for the second.

Compared with O=C(CCCC(=O)N(CC(=O)NC1CCCCC1)c1cccc(F)c1)Nc1ccccn1, O=C(CCCC(=O)N(CC(=O)NC1CCCC1)c1cccc(F)c1)Nc1ccccn1 is higher in “hERG current change (%, negative = inhibition) at 10uM” value: -55.3% for the first, 4.77% for the second.

First: COc1cccc(N(CC(=O)NC2CCCCC2)C(=O)CCCC(=O)Nc2ccccn2)c1
Second: CCOc1ccc(N(CC(=O)NC2CCCCC2)C(=O)CCCC(=O)Nc2ccccn2)cc1
The “hERG current change (%, negative = inhibition) at 10uM” value of the first is higher: 13.2% for the first, -0.443% for the second.

First: Cc1ccc(N(CC(=O)NC2CCCCC2)C(=O)CCC(=O)Nc2nccs2)cc1
Second: O=C(CCC(=O)N(CC(=O)NC1CCCCC1)c1ccc(F)cc1)Nc1nccs1
The “hERG current change (%, negative = inhibition) at 10uM” value of the first is higher: -4.93% for the first, -73.7% for the second.

Going from O=C(CCC(=O)N(CC(=O)NC1CCCC1)c1ccc(F)cc1)Nc1nccs1 to CCOc1ccc(N(CC(=O)NC2CCCCC2)C(=O)CCC(=O)Nc2ccccn2)cc1, the “hERG current change (%, negative = inhibition) at 10uM” value falls from 4.37% to -23.3%.
